Some test systems named below: T-47D breast; MDA-MB-435 melanoma; SW-620 colon; MCF7 breast; HCT-116 colon; HCC-2998 colon; KM12 colon.
Common to all, as to assay: NCI-60 one-dose screen, 48 h (100 = growth as untreated, 0 = no growth, -100 = all killed)
Holding throughout (conditions): 10 µM unless noted

About 83,000 compounds went through this panel and 20% of them were active in at least one assay; those are over-represented in the sample as a whole.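 Activity criterion: percent growth below 10, measured after cells in 96-well plates were exposed to a single compound concentration for 48 hours.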 Values without a mark were called inactive. Calls of active or inactive are those of the source.

With `O=C1COCCN1c1ccc(NCc2cn(Cc3ccc(F)cc3)c3ccccc23)cc1`, the growth in the assay with T-47D breast is -19.8% (active); in the assay with MDA-MB-435 melanoma, 99.1%; with SW-620 colon, 28.1%; with MCF7 breast it was 4.76% (active); in the assay with HCT-116 colon, 6.21% (active); in the assay on HCC-2998 colon, 81.9%. Further, the growth with KM12 colon was 98.6%.
Regarding `COc1ccc2[nH]c(C(=O)N3CCN(C(=O)OCc4ccc5c(Br)cc(Br)c(O)c5n4)CC3)cc2c1`, the growth is -62.5% (active) with T-47D breast; -86.6% (active) in the assay with MDA-MB-435 melanoma; -70.3% (active) in the assay on SW-620 colon; -58.4% (active) in the assay on MCF7 breast; -87.1% (active) with HCT-116 colon; -90.7% (active) in the assay with HCC-2998 colon. In addition, in the assay on KM12 colon, the growth was -59.8% (active).
Consider `CN(Cc1cccc(C(F)(F)F)c1)C(=O)[C@@H](CC(=O)N1CCC(N2CCCCC2)CC1)N1C(=O)[C@@H](N2C(=O)OC[C@@H]2c2ccccc2)[C@H]1/C=C/c1ccccc1`, for which the growth with T-47D breast is 76.3%; with MDA-MB-435 melanoma, 73.1%; in the assay with SW-620 colon it was 93.2%; with MCF7 breast it was 65.4%; with HCT-116 colon, 85.2%; in the assay with HCC-2998 colon it was 91.9%. The growth in the assay on KM12 colon was 102%.
For the compound `Cn1cc(-c2noc(-c3cn(C)c4ncc(F)cc34)n2)c2cc(Cl)ccc21`, the growth in the assay on T-47D breast is 14%; in the assay with MDA-MB-435 melanoma it was 68.5%; in the assay with SW-620 colon it was 47.4%; with MCF7 breast, 38.5%; with HCT-116 colon, 44.5%; in the assay on HCC-2998 colon it was 97%. Moreover, the growth with KM12 colon was 61.1%.
Regarding `COc1ccc(NC(=O)Nc2ccc(-c3cccnc3)cc2N2CCC(CO)CC2)cc1`, the growth in the assay with T-47D breast is 68.8%; in the assay on MDA-MB-435 melanoma, 26%; with SW-620 colon, 65.2%; with MCF7 breast, 31.8%; in the assay with HCT-116 colon it was 12.5%; in the assay with HCC-2998 colon, 42%. Moreover, the growth in the assay with KM12 colon was 38.8%.
In the case of `Cc1ccc2c(c1)C(C)Cc1c(Cl)ncnc1N2C` (centres undefined), the growth in the assay with T-47D breast was 51.8%; in the assay with MDA-MB-435 melanoma, 6.38% (active); in the assay on SW-620 colon, 16.6%; in the assay with MCF7 breast it was 13.5%; with HCT-116 colon, 12.9%; in the assay on HCC-2998 colon, 20.5%. Moreover, in the assay with KM12 colon, the growth was 9.89% (active).
`COc1ccc2c(c1)C(C)Cc1c(Cl)nc(C)nc1N2C` (centres undefined): the growth was 39.6% in the assay with T-47D breast; -20.5% (active) with MDA-MB-435 melanoma; 24.8% in the assay on SW-620 colon; 19.7% in the assay with MCF7 breast; 12.2% with HCT-116 colon; 30.3% in the assay with HCC-2998 colon. Also, the growth in the assay on KM12 colon is 21%.
With `O=C1COCCN1c1ccc(NCc2cn(Cc3cccc4ccccc34)c3ccccc23)cc1`, the growth in the assay on T-47D breast was 43.1%; with MDA-MB-435 melanoma, 98%; with SW-620 colon, 83%; in the assay with MCF7 breast, 63.4%; in the assay with HCT-116 colon, 39.3%; in the assay on HCC-2998 colon, 103%. In addition, the growth in the assay with KM12 colon was 96.5%.
On to `Nc1cc(Cl)cc2cccnc12`, for which the growth is 112% in the assay on T-47D breast; 106% in the assay with MDA-MB-435 melanoma; 102% in the assay on SW-620 colon; 95.2% in the assay with MCF7 breast; 109% with HCT-116 colon; 93.5% in the assay with HCC-2998 colon. For the same compound, in the assay on KM12 colon, the growth is 101%.
For `CCOc1ccc(/C=C(\C#N)c2cc3ccccc3[nH]2)cc1`, the growth with T-47D breast was 39.7%; with MDA-MB-435 melanoma, -28.8% (active); in the assay on SW-620 colon, 24.6%; with MCF7 breast, 24.7%; in the assay on HCT-116 colon, 37.1%; in the assay with HCC-2998 colon it was 72.5%. In the assay with KM12 colon, the growth was 22.5%.
`CCOC(=O)COc1c(C)cc(SSc2cc(C)c(OCC(=O)OCC)c(C)c2)cc1C`: the growth with T-47D breast is 91.3%; with MDA-MB-435 melanoma, 114%; in the assay with SW-620 colon it was 99.5%; with MCF7 breast, 92.6%; in the assay on HCT-116 colon, 104%; with HCC-2998 colon, 112%. The growth in the assay with KM12 colon was 72.4%.
Regarding `Cn1cc(-c2noc(-c3cn(C)c4ncc(F)cc34)n2)c2ccccc21`, the growth was 42.3% with T-47D breast; 72.8% in the assay on MDA-MB-435 melanoma; 56.1% with SW-620 colon; 34.1% in the assay on MCF7 breast; 27% with HCT-116 colon; 86.6% in the assay with HCC-2998 colon. Moreover, in the assay on KM12 colon, the growth is 62.7%.
In the case of `Cc1cc(C)c(O)c(CNCCCCCCNCc2cc(C)cc(C)c2O)c1`, the growth with T-47D breast is -60.8% (active); in the assay on MDA-MB-435 melanoma it was -90.8% (active); in the assay on SW-620 colon, -75.4% (active); in the assay on MCF7 breast, -81.4% (active); with HCT-116 colon, -42.9% (active); with HCC-2998 colon it was -84.3% (active). Also, the growth in the assay with KM12 colon is -38.2% (active).
With `NNC(=O)c1ccc(C(=O)NN)cc1`, the growth is 133% in the assay on T-47D breast; 106% with MDA-MB-435 melanoma; 99.2% in the assay on SW-620 colon; 106% in the assay on MCF7 breast; 108% with HCT-116 colon; 100% with HCC-2998 colon. Further, the growth in the assay with KM12 colon is 107%.
Consider `CCN=Cc1c(O)c(O)c(C(C)C)c2cc(C)c(-c3c(C)cc4c(C(C)C)c(O)c(O)c(C=NCC)c4c3O)c(O)c12`, for which the growth was 35% in the assay with T-47D breast; 68.1% in the assay with MDA-MB-435 melanoma; 29.2% in the assay on SW-620 colon; 27.3% in the assay with MCF7 breast; 22.5% in the assay with HCT-116 colon; 38.9% in the assay with HCC-2998 colon. Besides, the growth in the assay on KM12 colon was 21.3%.
As for `O=C(CCNCc1ccccc1)c1ccccc1`, the growth with T-47D breast is 104%; with MDA-MB-435 melanoma, 109%; in the assay on SW-620 colon, 109%; in the assay with MCF7 breast it was 102%; with HCT-116 colon, 106%; in the assay with HCC-2998 colon, 107%. Besides, in the assay on KM12 colon, the growth is 96.7%.
Regarding `COc1ccc(-c2cc(-c3ccc(Cl)cc3)nc(SCCCCCCC(=O)NO)n2)cc1`, the growth in the assay on T-47D breast is -2.44% (active); in the assay with MDA-MB-435 melanoma it was 39.2%; in the assay on SW-620 colon, 25.5%; with MCF7 breast, 22.1%; in the assay with HCT-116 colon, 14.9%; with HCC-2998 colon, 59.8%. Moreover, in the assay with KM12 colon, the growth was 45.9%.
In the case of `COc1ccc(C(C(=O)O)c2ccc(OC)cc2)cc1`, the growth with T-47D breast was 118%; in the assay on MDA-MB-435 melanoma it was 115%; in the assay with SW-620 colon it was 107%; in the assay with MCF7 breast, 101%; with HCT-116 colon it was 108%; in the assay with HCC-2998 colon, 116%. The growth in the assay on KM12 colon was 111%.
As for `CSc1nc2sc3cc(Cl)c(Cl)cc3n2c(=N)c1C#N`, the growth was 89.4% with T-47D breast; 97.7% in the assay on MDA-MB-435 melanoma; 98.1% in the assay with SW-620 colon; 60.5% in the assay with MCF7 breast; 100% with HCT-116 colon; 106% in the assay with HCC-2998 colon. For the same compound, the growth with KM12 colon is 98.9%.
On to `O=C(NCCCNC(=O)OCc1ccc2cccc(O)c2n1)OCc1ccc2cccc(O)c2n1`, for which the growth is 49.1% in the assay on T-47D breast; 18.5% with MDA-MB-435 melanoma; 4.75% (active) in the assay with SW-620 colon; 19.3% with MCF7 breast; -46.3% (active) with HCT-116 colon; 85.1% in the assay with HCC-2998 colon. For the same compound, the growth in the assay with KM12 colon was 53.3%.
As to `O=C(OCc1ccc2c(Cl)cc(Cl)c(O)c2n1)N1CCN(C(=O)c2cc3cc(F)ccc3[nH]2)CC1`, the growth was 62.2% in the assay with T-47D breast; -54.5% (active) with MDA-MB-435 melanoma; 16.9% in the assay with SW-620 colon; 14.5% in the assay on MCF7 breast; 5.58% (active) in the assay with HCT-116 colon; 22.6% in the assay with HCC-2998 colon. Moreover, in the assay on KM12 colon, the growth is -15.2% (active).
On to `Brc1ccc2c(c1)CN(C1CCCCC1)CO2`, for which the growth with T-47D breast is 96.2%; with MDA-MB-435 melanoma it was 103%; in the assay on SW-620 colon, 100%; in the assay with MCF7 breast, 106%; in the assay with HCT-116 colon, 108%; in the assay with HCC-2998 colon, 102%. The growth in the assay with KM12 colon was 100%.
